# PTHR1 agonist – PTHR1 (human) receptor agonism; Q03431; HEK293 GP2 PTHR1 cells, GloSensor cAMP luminescence, 1 h; Potency, µM (highest dose often 115 µM), inactives show at the top dose activation, actives largely listed as activators; hit rate 0.075% among 410,000; further: nearly all actives have a fitted effect of over 55% in size
# Target sequence (Q03431 whole entry, looked up): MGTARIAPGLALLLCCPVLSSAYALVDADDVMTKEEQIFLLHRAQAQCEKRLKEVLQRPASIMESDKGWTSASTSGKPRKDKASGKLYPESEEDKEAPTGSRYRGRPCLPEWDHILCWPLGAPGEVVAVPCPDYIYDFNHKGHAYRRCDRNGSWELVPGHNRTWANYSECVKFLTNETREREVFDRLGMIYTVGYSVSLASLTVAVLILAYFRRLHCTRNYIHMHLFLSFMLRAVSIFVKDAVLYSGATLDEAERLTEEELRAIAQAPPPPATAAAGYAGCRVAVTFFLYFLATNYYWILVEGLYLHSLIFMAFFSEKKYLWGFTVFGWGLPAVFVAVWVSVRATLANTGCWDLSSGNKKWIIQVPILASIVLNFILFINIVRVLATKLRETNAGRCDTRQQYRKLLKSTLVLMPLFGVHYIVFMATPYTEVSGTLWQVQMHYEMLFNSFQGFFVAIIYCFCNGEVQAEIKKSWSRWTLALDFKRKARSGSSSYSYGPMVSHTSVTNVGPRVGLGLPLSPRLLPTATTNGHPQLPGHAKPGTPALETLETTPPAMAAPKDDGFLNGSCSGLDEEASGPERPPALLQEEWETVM
#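 HEK-293-derived GP2 cells expressing PTHR1 and a GloSensor cAMP reporter, 3,000/well, plated overnight, given luciferin plus IBMX (each 0.5 mM as added) for 1 h at 37 °C, then compound for 1 h at 37 °C. Luminescence was read after 15 min at room temperature.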
# GLP1R cytotox – cytotoxic in the GLP-1 receptor inverse agonist counter-screen; Potency, µM (top dose mostly 38.3 µM), inactives show at the highest dose activity change, negative = inhibition, actives largely listed as inhibitors; hit rate 0.13% among 410,000; HEK293 cAMP-luciferase reporter cells, luminescence, 24 h;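 further: loss of luciferase light is scored as toxicity; on the % scale 0 is the no-effect control and ±100 the full control effect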
#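 Seeding density was 200 cells/uL; after overnight-length (12 h) culture, 23 nL compounds went on for 24 h at 37 °C. Readout used a luciferase detection reagent, luminescence taken after 12 min at room temperature.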
# GLP-1R inv ag – acts as inverse agonist at human GLP-1 receptor. P43220. HEK293 GLP-1R CRE-luciferase, luminescence, 24 h; GLP-1R form is constitutively active. Potency, µM (highest dose often 38.3 µM), inactives show top-dose activity change, negative = inhibition, most hits filed as inhibitors. hit rate 1.6% among 410,000; further: on the % scale 0 is the no-effect control and ±100 the full control effect; nearly all actives have a fitted effect of over 55% in size
#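 Readout was luciferase luminescence, measured 12 min after detection reagent at room temperature. Beforehand, GLP-1R reporter HEK293 cells had sat 12 h, then received compounds for 24 hr at 37 deg C.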
# GLP-1R agonist – GLP-1 receptor (human) agonism | AID 624172 | P43220 | HEK293 GLP-1R CRE-luciferase, luminescence, 4-6 h; cells express a hypersensitive GLP-1R form | hit rate 0.007% among 380,000 | Potency, µM (titrated, usually from 45.6 µM), for the others: top-dose activation, hits mostly activators; further: % of control where 0% means no effect
# * hit, by the source's call; i = inactive; ? = inconclusive; . = not tested or not shown; [ ] = dose if it differs, or a comment. Shown are actives, neighbours in structure and some others; about 1.7% of the full set was active somewhere. The call rests on the fitted dose curve; in most records, active means well fitted curve in the direction sought with a large enough effect; inconclusive means small, poorly fitted or top-dose-only effect, or another doubt; inactive means no such curve, though single readings can be large; an effect the other way counts as inactive or inconclusive. Potency means the concentration at half of the fitted maximal effect.
SMILES,PTHR1 agonist,GLP1R cytotox,GLP-1R inv ag,GLP-1R agonist
CCCn1nnc(NC(=O)COc2cc(C)ccc2C(C)C)n1,i,-20%,0%,2%
Cc1ccccc1S(=O)Cc1ccc(C(=O)NC2CC2)o1 (configuration not stated),-3%,6%,8%,-4%
N#Cc1nc(Cc2cccc3ccccc23)oc1N1CCCCC1,i,88%,10µM*,13%
COc1ccc(CN2CCn3nc(C(=O)NC4CC4)cc3C2=O)cc1,i,7%,-10%,2%
COc1cccc(NC(=O)COC(=O)c2c3c(nc4ccccc24)CCC(C)C3)c1 (configuration not stated),?,?,5µM*,-20%
CCCCCCCN1C2=NCCN2c2ccccc21,i,?,5.6µM*,-3%
CCOC(=O)c1c(C)c(C)n(Cc2cccc(OC)c2OC)c1C,-94%,10%,?,10%
CCOC(=O)N1CCN(C(=O)C[C@@H]2C[C@@]3(C(=O)OC)CCCCC=C3N(Cc3ccc(Cl)cc3Cl)C2=O)CC1,-2%,-14%,11µM*,-2%
Cc1ccc(-n2cc(-c3ccccc3)c3c(NC4CCCC4)ncnc32)cc1,i,-8%,2.5µM*,.
CC(=NNc1ccc2ccccc2n1)c1ccccc1O,-29%,?,2.8µM*,-21%
CCCOc1ccc(CCc2n[nH]c(=S)n2-c2ccccc2)cc1,-13%,?,-16%,14%
Cc1ccc(C(=O)Nc2ccccc2Sc2ccccc2)cc1,i,4%,9%,6%
CC(=O)N1CCN(Cc2nc3cc(NC(=O)c4cccs4)ccc3n2C)CC1,i,27%,5%,6%
CCOc1ccc(CCNC(=O)c2nn(C)c3c2CSc2ccc(C)cc2-3)cc1OCC,-36%,19%,10µM*,.
O=Cc1ccc(Oc2cc(-c3ccccc3)nc(-c3ccccc3)n2)cc1,i,-6%,-5%,-3%
N[C@@H](Cc1ccccc1)C(=O)N1CCC(C(=O)N[C@@H](CCC(=O)O)C(=O)O)CC1,i,0%,15%,-6%
Cc1ccc(CNc2oc(-c3ccco3)nc2S(=O)(=O)c2ccccc2)cc1,-5%[57.5 µM],-6%,10µM*,10%
CC(C)(C)NC(=O)c1ccc2c(c1)C1C3CCC(C3)C1C(c1ccccc1)N2 (configuration not stated),i,3%,2.8µM*,-1%
CN1C(=O)/C(=C/c2ccccc2OCc2cccc(F)c2)N(C)C1=S,-19%,-4%,5.6µM*,12%
COc1ccc(-c2c(-c3cc(OC)cc(OC)c3)n(C)c3ccc(-c4cccc5[nH]ccc45)cc23)cc1,-13%,6%,?,-3%
CC(C)Oc1cc(F)ccc1-c1cc(C(=O)Nc2ccc(C(C)C)cc2)[nH]n1,i,-3%,?,4%
Cc1ccc(-c2ccc(/C=N/NC(=O)Cc3nnc(N)s3)o2)cc1Cl,-2%,-2%,?,2%
Cc1cc(C)c2c(=O)cc(CSCC(=O)Nc3ccccc3Cl)[nH]c2c1,-36%,3%,-18%,.
Oc1c(CN2CCCCC2)cc(Br)c2cccnc12,-37%,?,2.5µM*,-2%
CCOc1ccc(/C=N/NC(=O)Cc2csc(Nc3cccc(C(F)(F)F)c3)n2)cc1,-21%[57.5 µM],-29%,2.2µM*,-20%
SMILES,PTHR1 agonist,GLP1R cytotox,GLP-1R inv ag,GLP-1R agonist
CCN(CC)C(=O)c1sc2c(c1C)c(=O)n(-c1ccc(C)c(C)c1)c(=O)n2Cc1cccc(Cl)c1,9%,0%,5µM*,.
CCCCNC(=O)c1cccc(S(=O)(=O)N2CC3(C)CC2CC(C)(C)C3)c1 (configuration not stated),-20%,2%,10µM*,9%
CCCc1ccc(-c2cc(NC(=O)CSc3n[nH]c(N)n3)n(-c3ccccc3)n2)cc1,16µM*,6%,50%,3%
NC(=O)c1cc2cc(Cl)ccc2oc1=Nc1cccc(C(F)(F)F)c1,i,2%,8%,-1%
OCCN1CCN(c2ncnc3c2c(-c2ccccc2)cn3-c2ccc(F)cc2)CC1,7%,0%[0.307 µM],-11%[0.307 µM],7%
CCSc1nnc(NC(=O)NC(C)(C(F)(F)F)C(F)(F)F)s1,-29%,-22%,10µM*,-1%
O=C(O)c1ccc(/C=C2/SC(=S)N(Cc3ccccc3)C2=O)cc1,-12%,-4%,-18%,9%
COc1ccc(-c2nc3c(C(=O)NCCN(C)C)cccc3c3ccccc23)cc1,i,?,10µM*,-23%
O=C(O)CCn1cc(/C=C\C(=O)c2ccc(Cl)cc2)c(-c2cccc(Br)c2)n1,-28%,4%,13µM*,-1%
O=C(NCc1ccccc1)C1=C[C@@H](c2csc3ccccc23)C[C@@H](OCc2ccc(CO)cc2)O1,-20%,-6%,8.9µM*,-1%
COc1ccc(C(OCC(O)CNC(C)c2ccccc2)c2ccc(OC)cc2)cc1 (configuration not stated),19%,?,10µM*,9%
CCOc1ccc(OCC(=O)c2c(O)c3ccccc3oc2=O)cc1,i,-2%,12%,-16%
COc1ccc(Cl)cc1NC(=O)CN(C)C1CCCCC1,i,14%,?,11%
COc1ccc(NC(=O)c2ccc3c(c2)NC(=O)CS3)cc1,-51%,0%,4%,-5%
CCc1ccc(-c2nc(CSCC(=O)NCc3ccc(C)cc3)c(C)o2)cc1,-89%,-9%,?,.
Cc1c(C)n(Cc2ccc(Cl)cc2)c2ccc(C(=O)NCCN3CCOCC3)cc12,-15%,-8%,3.5µM*,7%
O=C(Nc1ccc(S(=O)(=O)N2CCOCC2)cc1)c1cc(-c2cc(Cl)ccc2O)n[nH]1,-33%,?,3.5µM*,-5%
CC1=Nc2cc(C(=O)NC3CCCC3)ccc2Sc2ccc(C)cc21,i,?,5µM*,-2%
Cc1ccc(C(=O)N2CCC(Cc3ccccc3)CC2)cc1[N+](=O)[O-],i,-3%,10µM*,17%
CC(C)CC(=O)N1c2nc(C(C)C)nn2C2(CCCCC2)[C@@H]2CCCC[C@@H]21,-9%,2%,17%,.
CCN(CC)c1ccc(NC(=O)CN2CCN(CC(=O)Nc3ccc(OC)cc3)CC2)cc1,-2%,1%,-10%,2%
Cc1ccc(S(=O)(=O)N2CCN(C(=O)CCC(=O)NCc3cccc(C(F)(F)F)c3)CC2)cc1,-83%,-6%,-29%,-1%
CCCNC(=O)Nc1ccc(NC(C)=O)cc1,i,-3%,5%,-1%
COc1ccc(C(=O)Nc2ccc(N(C)Cc3ccccc3)c(C(=O)O)c2)cc1,-6%,-6%,-17%,.
O=C(Nc1cccc(Cl)c1)c1ccc2nc(Cc3ccccc3)oc2c1,-35%,?,10µM*,.
